According to PubChem BioAssay (NCI):
About 83,000 compounds went through this panel and 20% of them were active in at least one assay; those are over-represented in the sample as a whole.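 The endpoint reported here, percent growth, reads 100 for growth as untreated, 0 for no net growth and -100 for all cells dead.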 A number with no mark means an inactive call. Activity calls are given as the source filed them. Rule for the calls: active = growth percent below 10; inactive = the rest.

Legend:
Assay in all cases: NCI-60 one-dose screen, 48 h (100 = growth as untreated, 0 = no growth, -100 = all killed)
Conditions in all cases: 10 µM
[1] = test system: NCI-H23 lung
[2] = test system: NCI-H226 lung
[3] = test system: NCI-H322M lung
[4] = test system: HOP-62 NSCLC
[5] = test system: NCI-H460 lung
[6] = test system: HOP-92 NSCLC
[7] = test system: NCI-H522 lung
[8] = test system: A549/ATCC NSCLC
[9] = test system: 786-0 renal
[10] = test system: COLO 205 colon

Row | SMILES | growth [1] | growth [2] | growth [3] | growth [4] | growth [5] | growth [6] | growth [7] | growth [8] | growth [9] | growth [10]
1 | COc1cc(-c2nc3ccc(C)cc3[nH]2)ccc1OCC(=O)N=Nc1c(O)[nH]c2ccccc12 | -17.5% (active) | 112% | -33.9% (active) | -49.4% (active) | -70.5% (active) | -12.7% (active) | -63.5% (active) | 8.54% (active) | -93.5% (active) | -37.8% (active)
2 | O=C1CC[C@@H](C(=O)N[C@H]2CSSC[C@@H](C(=O)NCCc3ccccc3)NC(=O)[C@H](Cc3ccccc3)NC(=O)[C@@H]3CCCN3C(=O)[C@@H]3CCCN3C2=O)N1 | 92.7% | 87.5% | 115% | 55.1% | 101% | 94.6% | 96.2% | 86.2% | 99% | 119%
3 | COc1ccc(NC(=O)CCn2cnc3c(cc(-c4ccccc4)n3-c3ccccc3)c2=O)cc1 | 85.8% | 88.8% | 109% | 11.2% | 91.8% | 69.1% | 45.1% | 85.8% | 88.7% | 114%
4 | CC1(C)CCc2cc(-c3ccn(S(=O)(=O)c4ccc(Cl)cc4)n3)ccc2O1 | 65.5% | 74.4% | 94.2% | 92.9% | 73.8% | 8% (active) | 66.2% | 67.4% | 71.4% | 117%
5 | CCCCOCCOCCOCc1cc2c(cc1Br)OCO2 | 99.3% | 97.4% | 91.8% | 92.7% | 111% | 85% | 80.4% | 91.2% | 100% | 107%
6 | CCCCCCCOc1cccc(/C=C2/C(=O)N=C3SCCCN32)c1 | 70.7% | 64.5% | 89.1% | 85.7% | 82% | 62.8% | 23.6% | 94.9% | 80.4% | 81.2%
7 | CN1/C(=C\C(I)C(I)C2=[N+](C)c3ccccc3C2(C)C)C(C)(C)c2ccccc21 (stereo not given) | 3.16% (active) | 16.5% | 20.9% | 5.15% (active) | 4.27% (active) | -25.7% (active) | -14.1% (active) | 11.3% | 23.2% | -20.6% (active)
8 | Cc1ccc(C)c(S(=O)(=O)NC2c3ccccc3Oc3ccccc32)c1 | 98% | 90.3% | 88.3% | 96.1% | 105% | 59.6% | 31.6% | 96.7% | 88% | 99.2%
9 | Nc1c(CNCc2nnn(Cc3ccccc3)c2N)nnn1Cc1ccccc1 | 103% | 100% | 100% | 98.9% | 103% | 90.3% | 102% | 101% | 102% | 114%
10 | FC(F)(F)c1ccc(-c2ncc(-c3ccc(C(F)(F)F)cc3)c(NCc3cc(C(F)(F)F)cc(C(F)(F)F)c3)n2)cc1 | 39.3% | 46.7% | 90.9% | 62.6% | 38.5% | -6.55% (active) | 43.3% | 65.7% | 53.9% | 74.9%
11 | O=C(Nc1cccc([N+](=O)[O-])c1)NN1CCCCCC1 | 105% | 95.7% | 111% | 111% | 91.2% | 80.8% | 90% | 87% | 96.3% | 104%
12 | COc1cc(/C=C/C(=O)c2cc(-c3ccc(F)cc3)ccc2O)cc(OC)c1OC | 56.3% | 83.5% | 93.6% | 115% | 80.6% | 57.8% | 58.7% | 83.5% | 94.1% | 88.2%
13 | CCOC(=S)Sc1ccc([N+](=O)[O-])cc1[N+](=O)[O-] | 97.3% | 88.8% | 93.3% | 94% | 106% | 48.6% | -1.29% (active) | 83.2% | 102% | -13.1% (active)
14 | CCC(CCNc1cc(OC)cc2cccnc12)CN1C(=O)c2ccccc2C1=O (stereo not given) | 91.3% | 98.9% | 112% | 102% | 138% | 93% | 87.5% | 105% | 104% | 113%
15 | CC(=O)c1c(O)cc2c3c1OC(C)(C)C1CCC(C)(CC31)O2 (stereo not given) | 100% | 85.8% | 98% | 106% | 108% | 92% | 102% | 98.1% | 104% | 92.3%
16 | COc1cc(NS(C)(=O)=O)ccc1Nc1c2ccc(Cl)cc2nc2c(OC)cccc12 | -23.6% (active) | -37.4% (active) | 57.5% | -14.3% (active) | -46.9% (active) | 14.5% | -6.02% (active) | -7.09% (active) | -39.5% (active) | 34.3%
17 | Oc1ccc(Cn2cc3c(c2-c2ccccc2)CCc2cnoc2-3)cc1 | 92.8% | 96.4% | 116% | 99.2% | 105% | 79.2% | 84.5% | 84.1% | 92.9% | 98%
18 | C#CCNCCN1C(=O)c2ccc3c4c(ccc(c24)C1=O)C(=O)N(CCNCC#C)C3=O | 23.8% | 20.9% | 28.7% | 48.4% | 12.8% | 91.2% | 26.3% | 29.2% | 43.1% | -77.3% (active)
19 | CC1(C)CC(=O)c2c(nc3ccc(Cl)cc3c2-c2ccccc2)C1 | 89.9% | 97.6% | 103% | 92.1% | 90.1% | 45.6% | 73% | 95.7% | 101% | 94.5%
20 | CCCc1c(CC)c(=N)c2ccccc2n1C | 88% | 83.2% | 71% | 68.2% | 65.9% | 76.1% | 73.6% | 50.4% | 41% | -18.5% (active)
21 | CN(C)c1ccc2c(c1)OC(N)=C(C#N)C2c1ccc2c(c1)CCO2 (stereo not given) | 35.5% | 48.9% | 51.4% | 36.3% | 9.76% (active) | 58.8% | -6.52% (active) | 21.9% | 34.8% | -26% (active)
22 | Nc1ccccc1NC(=O)CCCCCCC(=O)Nc1ccc2c(c1)/C(=C/c1ccc[nH]1)C(=O)N2 | 60.7% | 45.5% | 40.6% | 52.2% | 27.5% | 8.25% (active) | 11.7% | 47% | 38.2% | 79.4%
23 | COc1ccc2nc(NC(=O)Nc3c(F)cccc3F)sc2c1 | 105% | 94% | 99.5% | 106% | 99.3% | 93.1% | 96.8% | 96.3% | 94.3% | 125%
24 | COc1ccc(C2C=C(c3ccc(Cl)c(Cl)c3)N=C3SC(C)=CN32)cc1OC (stereo not given) | 64% | 79.7% | 71.7% | 82.3% | 70.2% | 47.2% | 57.9% | 58.6% | 78.8% | 72.1%
25 | CCOC(=O)c1sc(Nc2ncccn2)nc1-c1ccccn1 | 84.4% | 92.8% | 85% | 92% | 66.9% | 97.5% | 85.7% | 84.3% | 97.9% | 98.3%
